The text below walks through data of PubChem BioAssay (EPA / NIEHS).

Where “and” joins values, the source holds several entries; their conditions need not be identical. Identical values can stand only once. Where a structure was tested more than once in an assay, its records may differ in their call. Calls of active or inactive are those of the source. The calls were made as follows: active = hit-call score of the fitted dose curve at least 0.9, where 1 is the maximum; inactive = score below 0.9.

As a reminder, the AC50 is the concentration at which the activity in the assay is half-maximal.

Read-out in assay [1]: Urokinase-type plasminogen activator receptor (uPAR), PLAUR (gene 5329)
Briefly: BSK_4H_uPAR: BioMAP Diversity Plus: 4H Assay for Urokinase-type plasminogen activator receptor (uPAR) Biomarker Activity (AID 2283030). The settings on record: primary human endothelial cells (HUVEC); actives raise or lower the signal. A digest of the protocol:
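Primary human umbilical vein endothelial cells were exposed to chemical for 24 h before cell-surface uPAR was quantified by ELISA. Activity was fitted bidirectionally against the DMSO negative control baseline.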

Read-out in assay [2]: Vascular endothelial growth factor receptor 2 (Homo sapiens) (UniProt P35968)
Briefly: BSK_4H_VEGFRII: BioMAP Diversity Plus: 4H Assay for Vascular endothelial growth factor receptor 2 (VEGFR2) Biomarker Activity (AID 2283031). The settings on record: primary human endothelial cells (HUVEC); actives raise or lower the signal. A digest of the protocol: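 Primary human umbilical vein endothelial cells in the BioMAP 4H system were dosed with test chemical, and 24 h later VEGFRII was measured by ELISA. Activity was fitted bidirectionally against DMSO as negative control and baseline.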

Read-out in assay [3]: Vascular cell adhesion molecule 1 (VCAM1), VCAM1 (gene 7412)
Briefly: BSK_4H_VCAM1: BioMAP Diversity Plus: 4H Assay for Vascular cell adhesion molecule 1 (VCAM1) Biomarker Activity (AID 2283033).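 As to outcome: cell-surface VCAM-1 protein measured by ELISA.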 Particulars: primary human endothelial cells (HUVEC); actives raise or lower the signal. A digest of the protocol: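 HUVEC, 24 h post-dose; VCAM-1 by ELISA. Bidirectional curve fit vs DMSO baseline. Parallel SRB total-protein stain (0.1% SRB after 10% TCA fixation, 560 nm) for cytotoxicity.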

Read-out in assay [4]: Interferon-gamma inducible Protein 10 (IP10), CXCL10 (gene 3627)
Briefly: BSK_BE3C_IP10: BioMAP Diversity Plus: BE3C Assay for Interferon-gamma inducible Protein 10 (IP10) Biomarker Activity (AID 2283034). Particulars: primary human bronchial epithelial cells; actives raise or lower the signal. A digest of the protocol:
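ELISA readout of IP-10 in BE3C system: primary human bronchial epithelial cells, 24 h post-dosing; bidirectional curve fit vs DMSO baseline.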

Read-out in assay [5]: Monokine induced gamma interferon (MIG), CXCL9 (gene 4283)
Briefly: BSK_BE3C_MIG: BioMAP Diversity Plus: BE3C Assay for Monokine induced gamma interferon (MIG) Biomarker Activity (AID 2283035).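 Also: MIG protein measured by ELISA in BE3C cultures after 24 h of dosing.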 Particulars: primary human bronchial epithelial cells; actives raise or lower the signal. Put shortly:
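Dose cells (human primary bronchial epithelial), incubate 24 h, quantify MIG by ELISA, then fit concentration–response in both directions relative to DMSO control.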

Read-out in assay [6]: Transforming growth factor beta 1 (TGFb1), TGFB1 (gene 7040)
In words: BSK_BE3C_TGFb1: BioMAP Diversity Plus: BE3C Assay for Transforming growth factor beta 1 (TGFb1) Biomarker Activity (AID 2283036;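 also: TGF-b1 protein level measured by ELISA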). The settings on record: primary human bronchial epithelial cells; actives raise or lower the signal. A digest of the protocol: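 Read-out: ELISA for TGF-b1 in primary human bronchial epithelial cultures, 24 h post-dose. Bidirectional curve fitting vs DMSO control; gain or loss of signal both scored.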

Read-out in assay [7]: Plasminogen activator inhibitor-1 (PAI1), SERPINE1 (gene 5054)
In words: BSK_BE3C_PAI1: BioMAP Diversity Plus: BE3C Assay for Plasminogen activator inhibitor-1 (PAI1) Biomarker Activity (AID 2283037). Particulars: primary human bronchial epithelial cells; actives raise or lower the signal. Put shortly:
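ELISA read-out of PAI-1 from human bronchial epithelial primary cells, 24 h post-dosing; bidirectional curve fit vs DMSO baseline, gain or loss of signal scored.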

Read-out in assay [8]: urokinase plasminogen activator (uPA), PLAU (gene 5328)
In words: BSK_BE3C_uPA: BioMAP Diversity Plus: BE3C Assay for urokinase plasminogen activator (uPA) Biomarker Activity (AID 2283038).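 Also: uPA protein level quantified by ELISA in cell cultures; uPA read one day after compound addition.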 Particulars: primary human bronchial epithelial cells; actives raise or lower the signal. Put shortly:
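Human primary bronchial epithelial cells were exposed to chemical for 24 h, then uPA levels were measured by ELISA. Responses were fitted bidirectionally against DMSO as negative control and baseline. Parallel SRB staining of total protein gauged overt cytotoxicity.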

Read-out in assay [9]: Urokinase-type plasminogen activator receptor (uPAR), PLAUR (gene 5329)
In words: BSK_BE3C_uPAR: BioMAP Diversity Plus: BE3C Assay for Urokinase-type plasminogen activator receptor (uPAR) Biomarker Activity (AID 2283039).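 Also: cells exposed to compound for one day before measurement.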 Particulars: primary human bronchial epithelial cells; actives raise or lower the signal. A digest of the protocol: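 ELISA readout of uPAR on human lung primary bronchial epithelial cells, 24 h post-dosing. Bidirectional curve fit relative to DMSO vehicle baseline; gain or loss of signal both scored.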

Read-out in assay [10]: Interleukin-6 (IL6), IL6 (gene 3569)
Briefly: BSK_CASM3C_IL6: BioMAP Diversity Plus: CASM3C Assay for Interleukin-6 (IL6) Biomarker Activity for (AID 2283040). Particulars: primary human coronary artery smooth muscle cells; actives raise or lower the signal.

Read-out in assay [11]: Tissue plasminogen activator (tPA), PLAT (gene 5327)
Briefly: BSK_BE3C_tPA: BioMAP Diversity Plus: BE3C Assay for Tissue plasminogen activator (tPA) Biomarker Activity (AID 2283041).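 Also: tPA level quantified by ELISA one day after compound addition.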 The settings on record: primary human bronchial epithelial cells; actives raise or lower the signal. A digest of the protocol:
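ELISA read-out of tPA on human primary bronchial epithelial cells, 24 h post-dosing; bidirectional fit vs DMSO negative control/baseline.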

Read-out in assay [12]: Interleukin-8 (IL8), CXCL8 (gene 3576)
In words: BSK_CASM3C_IL8: BioMAP Diversity Plus: CASM3C Assay for Interleukin-8 (IL8) Biomarker Activity (AID 2283042).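 Also: IL-8 protein level quantified by ELISA.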 Particulars: primary human coronary artery smooth muscle cells; actives raise or lower the signal.

Read-out in assay [13]: Human Leukocyte Antigen - DR isotype (HLADR), HLA-DRA (gene 3122)
In words: BSK_CASM3C_HLADR: BioMAP Diversity Plus: CASM3C Assay for Human Leukocyte Antigen - DR isotype (HLADR) Biomarker Activity (AID 2283043).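 Also: cell-surface HLA-DR protein level quantified by ELISA.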 The settings on record: primary human coronary artery smooth muscle cells; actives raise or lower the signal.

Read-out in assay [14]: Macrophage colony-stimulating factor (MCSF), CSF1 (gene 1435)
In words: BSK_CASM3C_MCSF: BioMAP Diversity Plus: CASM3C Assay for Macrophage colony-stimulating factor (MCSF) Biomarker Activity (AID 2283044).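 Also: M-CSF protein amount quantified by ELISA after 24 h exposure.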 The settings on record: primary human coronary artery smooth muscle cells; actives raise or lower the signal.

Read-out in assay [15]: Low-density lipoprotein receptor (LDLR), LDLR (gene 3949)
Briefly: BSK_CASM3C_LDLR: BioMAP Diversity Plus: CASM3C Assay for Low-density lipoprotein receptor (LDLR) Biomarker Activity (AID 2283045).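 Also: LDLR protein level on the cell surface quantified by ELISA.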 Particulars: primary human coronary artery smooth muscle cells; actives raise or lower the signal.

Read-out in assay [16]: Monocyte Chemoattractant Protein-1 (MCP1), CCL2 (gene 6347)
Briefly: BSK_CASM3C_MCP1: BioMAP Diversity Plus: CASM3C Assay for Monocyte Chemoattractant Protein-1 (MCP1) Biomarker Activity (AID 2283046).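 Also: MCP-1 level quantified by ELISA 24 h after dosing.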 Particulars: primary human coronary artery smooth muscle cells; actives raise or lower the signal.

Assay [17] can be described thus: BSK_CASM3C_Proliferation: Cell Proliferation Assessment in the BioMAP Diversity Plus: CASM3C Assay (AID 2283047).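 Also: sulforhodamine B total protein stain as relative cell number at 560 nm; sub-confluent cells exposed 48 h before staining; fitted both ways against DMSO so gain or loss of cell number.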 The settings on record: primary human coronary artery smooth muscle cells.
Read-out in assay [18]: Monokine induced gamma interferon (MIG), CXCL9 (gene 4283)
Briefly: BSK_CASM3C_MIG: BioMAP Diversity Plus: CASM3C Assay for Monokine induced gamma interferon (MIG) Biomarker Activity (AID 2283048). Particulars: primary human coronary artery smooth muscle cells; actives raise or lower the signal.

Read-out in assay [19]: serum amyloid A (SAA), SAA1 (gene 6288)
Briefly: BSK_CASM3C_SAA: BioMAP Diversity Plus: CASM3C Assay for serum amyloid A (SAA) Biomarker Activity (AID 2283049).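 Also: SAA protein level quantified by ELISA.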 Particulars: primary human coronary artery smooth muscle cells; actives raise or lower the signal.

In the case of `Nc1ccc2ccccc2c1`, the result in assay [1], in assay [2], in assay [3], in [4], in assay [5] and in [6] was inactive. Moreover, the result in assay [7], in assay [8], in assay [9], in [10], in [11] and in assay [12] was inactive. Moreover, the result in assay [13], in assay [14], in assay [15], in assay [16], in assay [17] and in assay [18] was inactive. In addition, the result in assay [19] was inactive.

As for `O=P(OCC(Br)CBr)(OCC(Br)CBr)OCC(Br)CBr` (centres undefined), the outcome in assay [1], in assay [2], in [4], in assay [5], in assay [6] and in assay [7] was inactive. Also, the result in assay [8], in [9], in assay [10], in [11], in [12] and in assay [13] was inactive. Further, the result in [14], in assay [16], in assay [18] and in assay [19] was inactive. Further, the results for the half-maximal activity concentration (AC50) in assay [3] and in assay [17] were 3.69 µM (active) and 3.51 µM (active), respectively.

For the compound `O=C(O)C(F)(OC(F)(F)C(F)(F)C(F)(F)F)C(F)(F)F` (centres undefined), the result in [1], in [2], in assay [3], in assay [4], in assay [5] and in assay [7] was inactive. Besides, the outcome in assay [8], in assay [9], in assay [10], in [11], in assay [12] and in assay [13] was inactive. Further, the outcome in [14], in assay [15], in assay [16], in assay [17], in [18] and in assay [19] was inactive. In addition, the AC50 in assay [7] is 0.22 µM (active); in assay [14] it was 0.218 µM (active); in assay [17], 5.17 µM (active).

Regarding `OCC(F)(F)OC(F)(F)C(F)(F)OC(F)(F)C(F)(F)OC(F)(F)CO`, the result in [1], in [2], in [3], in assay [5], in assay [7] and in [8] was inactive. Besides, the outcome in assay [9], in assay [10], in [11], in [12], in [13] and in assay [14] was inactive. Also, the result in [15], in assay [16], in assay [17], in [18] and in assay [19] was inactive. Also, the AC50 in [4] is 44.9 µM (active) and 35.8 µM (active); in assay [17] it was 47.2 µM (active).

On to `c1ccc2c(c1)Nc1ccccc1S2`, for which the outcome in assay [1], in assay [2], in assay [3], in assay [4], in assay [5] and in assay [6] was inactive. In addition, the outcome in assay [7], in assay [8], in assay [9], in assay [10], in assay [11] and in assay [12] was inactive. Moreover, the result in assay [13], in assay [14], in [15], in assay [16], in assay [17] and in assay [18] was inactive. Besides, in assay [19], the outcome was inactive.

As to `O=[N+]([O-])c1ccccc1`, the outcome in assay [1], in assay [3], in assay [4], in assay [5], in assay [6] and in [7] was inactive. The result in assay [8], in [9], in [10], in [11], in assay [12] and in [13] was inactive. The result in assay [14], in [15], in assay [16], in assay [17], in assay [18] and in assay [19] was inactive.
